In PubChem BioAssay AID1851 (National Center for Advancing Translational Sciences (NCATS), 2009):
“And” between values parts separate entries of the source, which are not always exact repeats. Identical values can stand only once. The whole screen tested about 16,000 compounds, of which about 2,600 (16%) were called active. Another 20% or so got no clear call; they are omitted. Calls come from the whole dose curve; as a rule, active = well fitted curve in the direction sought with a large enough effect; inconclusive = small, poorly fitted or top-dose-only effect, or effect the other way; inactive = no such curve, though single readings can be large or run the other way. Only a sample is shown. Peptide text beside a SMILES is read from it. * marks the point of attachment. Cbz = O=C(OCc1ccccc1)*

target: Cytochrome P450 2D6 (Homo sapiens) (UniProt P10635); test: Cytochrome panel assay with activity outcomes; settings: recombinant CYP, pro-luciferin dealkylation, luminescence, p450-cyp2d6; series mostly up to 57.1 µM; activity, negative = inhibition: at the top concentration
Sequence (P10635 whole entry, looked up): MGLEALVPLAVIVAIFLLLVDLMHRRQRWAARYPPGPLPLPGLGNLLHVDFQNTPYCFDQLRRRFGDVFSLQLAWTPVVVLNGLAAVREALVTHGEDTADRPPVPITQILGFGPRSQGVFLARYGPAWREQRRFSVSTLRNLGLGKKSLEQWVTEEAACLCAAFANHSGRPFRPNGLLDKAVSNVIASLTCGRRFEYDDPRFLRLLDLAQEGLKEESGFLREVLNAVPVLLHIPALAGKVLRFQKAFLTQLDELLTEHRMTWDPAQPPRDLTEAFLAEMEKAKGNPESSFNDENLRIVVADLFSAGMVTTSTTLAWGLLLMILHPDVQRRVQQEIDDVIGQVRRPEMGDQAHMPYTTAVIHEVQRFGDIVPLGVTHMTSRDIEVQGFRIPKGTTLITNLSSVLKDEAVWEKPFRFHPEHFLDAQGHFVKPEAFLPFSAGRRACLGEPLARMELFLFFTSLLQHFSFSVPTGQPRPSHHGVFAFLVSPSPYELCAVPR
% is set by controls: 0 for no effect and ±100 for the full control effect.

activity, negative = inhibition, inactive:
COc1ccc(-c2nc3cnc(N4CCN(C)CC4)nc3n(Cc3cccs3)c2=O)cc1 4.42%, CO[C@@H]1COC(=O)C/C=C\[C@H](C)[C@@H](NS(=O)(=O)c2ccc(C)cc2)COC(=O)C/C=C\[C@@H]1C 1.88% [at 11.4 µM] and 8.18% [at 11.4 µM], Cn1cccc1C(=O)N1CCC2(CC1)CCN(c1ccccn1)CC2 -9.95%, CCCCC(=O)Nc1nnc(SCC(=O)NC2CCCC2)s1 8.09%, CCCC(=O)Nc1c(C)n[nH]c1C 0.796%, CC(=O)N1CCC[C@@]2(CCN(c3ccncc3)C2)C1 -5.51%, COc1ccc(C(=O)NC2(C(F)(F)F)C(=O)Nc3c2c(=O)[nH]c(=O)n3CCc2ccc(OC)c(OC)c2)cc1 (stereo not drawn) 5.12%, CC[C@H]1CC[C@H]2[C@@H]3CC=C4C[C@H](OC(C)=O)[C@@H](N)C[C@@]4(C)[C@H]3CC[C@@]12C -4.19% [at 11.4 µM], O=C(COc1ccccc1Cl)Nc1cc(Cl)ccc1Oc1ccccc1 -7.9%, CC(C)[C@H](NC(=O)OCc1ccccc1)C(=O)N[C@H](C=O)Cc1ccccc1 (Cbz-Val-Phe-aldehyde) -11.9%, CCCC(=O)n1nc(-c2cccnc2)nc1N 10.8%, CS(=O)(=O)N1CCN(c2ccc(C(=O)NC3C4CC5CC(C4)CC3C5)cc2[N+](=O)[O-])CC1 (stereo not drawn) -10%, C[C@@H]1O[C@H]2C3=C(C(=O)[C@H]4O[C@@H]4[C@H]3O)[C@@H]1[C@@H]1[C@@H](C)OC=C3[C@H](O)[C@H]4O[C@@H]4/C(=N\OCc4ccccc4)[C@]312 -8.47% [at 11.4 µM], COCCNc1nc(-c2ccccc2C)nc2ccccc12 -14.1%, CO[C@@H]1COC(=O)CC=C[C@@H](C)[C@@H]2C=C[C@@H](O)[C@@H](COC(=O)C/C=C\[C@H]1C)O2 20% [at 11.4 µM], Cc1cnc(CNc2ccnc(-c3cccc(NS(C)(=O)=O)c3)n2)cn1 4.19%, COCCNc1ccnc(-c2c(C)noc2C)n1 4.32%, COc1cccc(N2CCN(C(=S)Nc3cccc(C)c3)CC2)c1 -10.1%, COC(=O)N1CCC2(CC1)CCN(c1ncccn1)CC2 12.2%, CCOC(=O)c1ccc(NC(=O)CC2NCCNC2=O)cc1 (stereo not drawn) 20.7%, Oc1ccccc1-c1nnc(-c2ccc(C(F)(F)F)cc2)o1 6.29%, COC(=O)c1cc(OC)c(OC)cc1NC(=O)CSc1ccc(C)cc1 7.75%, O=C(Nc1ccc(F)cc1Cl)c1ccc2c(=O)n3c(nc2c1)CCCCC3 12.7%, N#CC(c1ccc(Cl)cc1)c1nc2ccccc2nc1C(F)(F)F (stereo not drawn) -19.3%, c1c[nH]c(CN2CCN(Cc3ncc[nH]3)CC2)n1 -3.74% [at 11.4 µM], O=C(O)/C=C\C(=O)Nc1ccc2c(c1)C(=O)c1cc(F)ccc1-2 -18.3% [at 11.4 µM], CN(c1ccc(C(=O)NC2CC3CCC2C3)cc1)S(C)(=O)=O (stereo not drawn) 27.3%, COc1ccc(NC(=O)c2cc(C(C)C)on2)cc1OC -22.8%, CCOC(=O)CSc1n[nH]c(NC(=O)c2ccccc2)n1 -2.06%, O=c1c(-c2cc(F)cc(F)c2)nc2cnc(Oc3ccccc3)nc2n1C1CC1 -1.3%, CC(C)=NOCc1cccc(-c2cc(-c3ccccc3)no2)c1 -6.68% [at 11.4 µM], CC(C)CNc1nc(N)[nH]c(=O)c1NC=O -2.42% [at 11.4 µM], Cc1onc(C(=O)/C=C/N(C)C)c1C(=O)Nc1nccs1 -1.61%, O=C(N[C@@H](c1ccccc1)[C@@H]1C[C@H]1C(=O)O)OCc1ccccc1 9.66%, O=C(O)c1c2ccccc2cc2ccccc12 -2.31%, COc1ccccc1C1=NOC(COC(=O)c2ccc3ccccc3n2)C1 (stereo not drawn) -15.5%, O=c1c(-c2ccc(F)cc2)nc2cnc(N3CCOCC3)nc2n1Cc1cccs1 -3.77%, N#Cc1c(-c2ccc(Cl)cc2)nc2n(c1=O)CCCS2 -20.7%, COc1ccc(NC(=O)CSc2nnc(C3CC3)n2-c2ccccc2)cc1 -4.69%, Cc1ccccc1C(C(=O)NCc1ccccc1)N(Cc1ccco1)C(=O)c1ccccn1 (stereo not drawn) -16.9%, CCOC(=O)CC(NC(=O)c1ccc(C)cc1)c1ccc(C)cc1 (stereo not drawn) -14.9%, Cc1nc(Oc2ccc(Cl)cc2)c2oc3ccccc3c2n1 -7.69%, COC(=O)C1=C(C)NC(C)=C([N+](=O)[O-])[C@H]1c1ccccc1C(F)(F)F -16.4%, O=S(=O)(c1cccc2cnccc12)N1CCNCC1 -11.8%, O=C(O)c1ccc(C(=O)c2ccccc2)c(C(=O)O)c1 14.9% [at 11.4 µM], c1c[nH]c(CN2CCOCC2)n1 -10.1% [at 11.4 µM], NC(=S)c1ccc[n+]([C@@H]2O[C@@H](COP(=O)([O-])OP(=O)(O)OC[C@@H]3O[C@@H](n4cnc5c(N)ncnc54)[C@@H](OP(=O)(O)O)[C@H]3O)[C@@H](O)[C@H]2O)c1 -0.503%, O=C(Nc1cccc(F)c1)N1CC[C@@]2(CCCN(C(=O)c3cc(C(F)(F)F)cc(C(F)(F)F)c3)C2)C1 0.812%, COC(=O)c1cc(C(=O)c2ccc(Cl)cc2Cl)cn1C 9.82%, CC1(CCC#N)N=C(SCCC#N)N(c2ccccc2)C1=O (stereo not drawn) 14.5%, O=C(Oc1ccccc1)N1CCC[C@@]2(CCN(c3ncccn3)C2)C1 1.35%, COc1cc(/C=N/O)cc(Br)c1OCc1cccc(Cl)c1 -27.4%, COc1cc(Br)cc2cc(C(=O)NCC3CCCO3)c(=O)oc12 (stereo not drawn) -18.9%, COCc1nnc(NC(=O)c2ccc(S(=O)(=O)N3CCCCCC3)cc2)o1 13.5%, Cc1noc(C)c1C(=O)N1CCC[C@@]2(CCN(Cc3cc(C(F)(F)F)cc(C(F)(F)F)c3)C2)C1 18.8%, CCOC(=O)c1c(NC(=O)CCc2ccc(CC)o2)sc(C)c1C -3.27%, CCO[P@]1(=O)OC[C@@H]2O[C@H](n3cnc4c(N)ncnc43)[C@H](O)[C@@H]2O1 4.83% [at 11.4 µM], OC[C@@H](O)[C@@H](O)[C@@H](O)[C@@H](O)c1nc2ccc(Cl)cc2[nH]1 19.4% [at 11.4 µM], Cc1ccc(C2Nc3ccccc3C(=O)N2Cc2ccco2)cc1 (stereo not drawn) -19%, CCOc1ccc(-c2nnc3n2N=C(c2ccc(OC)cc2)CS3)cc1 3.29%, COc1ccc(-n2c(CNC(=O)c3cc(OC)c(OC)c(OC)c3)n[nH]c2=S)cc1 -2.75%, N#Cc1ccccc1Sc1ccccc1N -20%, CCC(C)(C)n1nnnc1C(C(C)C)N(CCCO)Cc1cc2cc(C)ccc2[nH]c1=O (stereo not drawn) -18.4%, COCCn1c(=O)c(-c2ccc(Cl)cc2)nc2cncnc21 -16.2%, COc1nnc(OC)c2ccccc12 13.1%, O=C(O)/C=C(/C(=O)O)[C@]12CCN3CC4=CCO[C@@H]5CC(=O)N[C@@H]1[C@H]5[C@H]4C[C@H]32 -1.84% [at 11.4 µM], O=C(CSc1nc2nc(-c3cccs3)cc(C(F)(F)F)c2c(=O)[nH]1)NCc1ccco1 10.3%, CNC(=O)COC(=O)c1cc2c(C)nn(-c3ccc(F)cc3)c2s1 -18.4%, O=C1c2ccccc2N[C@H](c2cc(Cl)cc(Cl)c2O)N1CCc1ccccn1 15% [at 11.4 µM], Cc1ccc(C)c(Cn2cnc3c(cnn3C(C)(C)C)c2=O)c1 29.5%, CCOC(=O)N1CCN(C(=O)c2cccn3c(=O)c4cc(Cl)ccc4nc23)CC1 -19.7%, CC[C@@H]1CN2CCc3cc(OC)c(OC)cc3[C@H]2C[C@@H]1C[C@H]1NCCc2cc(OC)c(OC)cc21 1.63% [at 25.6 µM], CNC(=S)Nc1ccc2nc(C)c(C)nc2c1 -6.39%, Cc1ccc(NC(=O)c2cccc(N(C)C)c2)cc1NC(=O)c1ccc(O)cc1 -8.94%, CC1CCCC(NC(=O)C2CCN(S(=O)(=O)N3CCC4(CC3)OCCO4)CC2)C1C (stereo not drawn) -11.3%, O=C(Nc1cccc2[nH]ncc12)c1ccc(F)cc1 -11.5%, COc1ncc2nc(-c3ccc(F)cc3)c(=O)n(Cc3ccc(F)cc3)c2n1 1.19%

AC50, active:
Cc1ccc(C)c(NC(=O)C2C3CCCC2C3c2ccccc2)c1 (stereo not drawn) 2.82 µM, c1cncc(CNc2ccnc(-c3ccc4c(c3)OCO4)n2)c1 10 µM, CC1CC(C)CN(C(=O)CNS(=O)(=O)c2ccc(Br)s2)C1 (stereo not drawn) 3.16 µM, O=C(NCCCN1CCc2ccccc2C1)C1CCN(S(=O)(=O)N2CCCC2)CC1 7.94 µM, C=CCNCCCCOc1c(Cl)cc(C)cc1Br 0.178 µM, Cc1c(-c2ccccc2)oc2c(C(=O)OCCN3CCCCC3)cccc2c1=O 7.94 µM, Cc1c(NCc2cc(Cl)ccc2O)c(=O)n(-c2ccccc2)n1C 6.31 µM, COc1ccc2[nH]cc(CCNc3ncncc3-c3ccccc3C(F)(F)F)c2c1 2 µM, C=CCn1c(NCc2ccccc2)nc2ccccc21 0.398 µM, Fc1ccc(SCCc2ccncc2)cc1 5.01 µM, C=CCOc1ccc(CNC(C)(C)CO)cc1OC 1.41 µM, COc1ccccc1CNc1cc(-c2ccoc2)ncn1 15.8 µM, O=C(Nc1ccc(Oc2ccccc2)cc1)C1CCN(c2c3c(nc4ncnn24)CCC3)CC1 12.6 µM, COc1ccc(N(C(=O)Cn2nnc3ccccc32)C2(C(=O)NC3CCCC3)CCCCC2)cc1 11.2 µM, CC1CC(C)CN(C/C=C/c2ccccc2[N+](=O)[O-])C1 (stereo not drawn) 0.631 µM, CCOc1ccc(-n2c(SCC(=O)Nc3ccc(OC)cc3OC)nc3c(c2=O)SCC3)cc1 2.24 µM, Cc1nn(-c2ccc(F)cc2)c(C)c1NS(=O)(=O)c1ccc2ccccc2c1 11.2 µM, C[C@@H](CN1CCC(Cc2ccccc2)CC1)[C@H](O)c1ccc(O)cc1 1 µM, COC(=O)N1CCC2(CCCN(Cc3ccc(C#N)cc3)C2)CC1 0.316 µM, CCN(CC)CC#CCC(C)(c1ccccc1)c1ccccc1 0.891 µM

AC50, inactive:
COc1ncc2nc(C)c(=O)n(C3CC3)c2n1
